Among all 310,000 compounds or so, about 14,000 (4.5%) showed an effect of 50% or more. Effects have a minus sign here. The sample holds strong results, similar compounds and a random draw of the others, so the mix is not that of the screen.
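Further: peak tail current of the secondary pulse compared with the same well before compound.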

Chain of human ether-à-go-go-related gene (hERG) potassium channel (Q12809 whole entry, looked up): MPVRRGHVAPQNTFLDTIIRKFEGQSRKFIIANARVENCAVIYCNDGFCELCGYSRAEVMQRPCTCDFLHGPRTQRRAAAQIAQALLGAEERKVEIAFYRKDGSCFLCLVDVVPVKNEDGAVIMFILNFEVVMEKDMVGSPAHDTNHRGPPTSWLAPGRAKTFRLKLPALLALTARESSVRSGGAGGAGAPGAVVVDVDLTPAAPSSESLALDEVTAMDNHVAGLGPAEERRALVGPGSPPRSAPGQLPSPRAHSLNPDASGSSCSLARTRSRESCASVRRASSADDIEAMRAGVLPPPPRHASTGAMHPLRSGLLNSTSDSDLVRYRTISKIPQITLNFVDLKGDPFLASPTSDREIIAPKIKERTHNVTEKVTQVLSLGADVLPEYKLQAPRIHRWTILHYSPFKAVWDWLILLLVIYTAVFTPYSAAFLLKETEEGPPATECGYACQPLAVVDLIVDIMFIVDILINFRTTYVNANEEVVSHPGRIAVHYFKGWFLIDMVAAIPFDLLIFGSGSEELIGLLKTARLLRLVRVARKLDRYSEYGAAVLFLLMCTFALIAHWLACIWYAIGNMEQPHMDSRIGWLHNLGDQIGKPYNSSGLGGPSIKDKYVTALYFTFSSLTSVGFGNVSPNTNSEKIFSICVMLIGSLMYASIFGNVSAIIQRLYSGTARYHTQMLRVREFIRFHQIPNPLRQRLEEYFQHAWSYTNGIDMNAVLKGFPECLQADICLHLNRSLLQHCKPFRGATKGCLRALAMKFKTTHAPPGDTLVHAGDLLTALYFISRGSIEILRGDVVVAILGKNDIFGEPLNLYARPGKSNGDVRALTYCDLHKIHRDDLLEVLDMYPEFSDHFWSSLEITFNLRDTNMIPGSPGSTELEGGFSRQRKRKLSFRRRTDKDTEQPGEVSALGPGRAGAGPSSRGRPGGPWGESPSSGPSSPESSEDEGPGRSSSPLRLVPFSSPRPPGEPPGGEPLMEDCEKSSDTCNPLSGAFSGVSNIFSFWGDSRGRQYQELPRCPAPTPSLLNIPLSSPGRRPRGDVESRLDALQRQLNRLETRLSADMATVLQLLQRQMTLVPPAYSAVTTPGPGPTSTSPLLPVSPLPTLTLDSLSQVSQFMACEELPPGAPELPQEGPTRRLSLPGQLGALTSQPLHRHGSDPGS

This experiment addresses human ether-à-go-go-related gene (hERG) potassium channel (human, UniProt Q12809). Put plainly: primary screen, population patch clamp on CHO cells stably expressing hERG; higher = less effect of the substance.
For `CCOC(=O)Cc1csc(NC(=O)c2ccc3c(c2)OCO3)n1`, the “hERG current change (%, negative = inhibition) at 10uM” value turned out to be -22.8%.
For `N#Cc1cc2c(nc1SCC(=O)Nc1sc3c(c1C#N)CCC3)CCCC2`, the “hERG current change (%, negative = inhibition) at 10uM” value came to 4.92%.
For the compound `COc1ccccc1CN1CCN(C(c2ccccc2)c2ccccc2)CC1.O=C(O)C(=O)O`, the “hERG current change (%, negative = inhibition) at 10uM” value is -55.1%.
`O=C(NC(=S)Nc1ccccc1[N+](=O)[O-])c1ccccc1`: the “hERG current change (%, negative = inhibition) at 10uM” value is given as 6.17%.
On to `CC(=O)Nc1ccc(C(=O)CS(=O)(=O)c2ccc(C)cc2)cc1`, for which the “hERG current change (%, negative = inhibition) at 10uM” value is given as -11.5%.
With `COc1cccc2c1c(NC(=O)Nc1ccc(F)cc1F)nn2C` the figure was 15.3%; with `COc1ccc(CCn2c(N3CCOCC3)nc3c2c(=O)[nH]c(=O)n3C)cc1`, -15.5%; with `COCCNC(=O)C(c1ccco1)N(C(=O)Cn1nnc2ccccc21)c1cc(C)ccc1C` (stereo not drawn), -4.75%.
Regarding `CN(C)S(=O)(=O)c1cccc(NC(=O)c2sccc2-c2ccccc2)c1`, the “hERG current change (%, negative = inhibition) at 10uM” value was -26.1%.
On to `O=[N+]([O-])c1cc(C(F)(F)F)cc([N+](=O)[O-])c1NCCN1CCNCC1`, for which the “hERG current change (%, negative = inhibition) at 10uM” value is 4.88%.
As for `Cc1ccccc1C(=O)NCCCc1ccccc1`, the “hERG current change (%, negative = inhibition) at 10uM” value was 12.5%.
For `COc1ccc(CC(C)N2CCN(c3ccccc3OC)CC2)cc1OC` (stereo not drawn), the “hERG current change (%, negative = inhibition) at 10uM” value is given as -62.1%.
Then `O=C(O)c1ccc(/C=N/N2CCN(c3ccccc3)CC2)cc1`, with 7.59%.
For `O=c1cc(CSc2nnc(COc3cccc4ccccc34)o2)c2ccccc2[nH]1`, the “hERG current change (%, negative = inhibition) at 10uM” value was 22.2%.
`CCOC(=O)C(C(=O)NCC1CCCO1)C1CCCCC1` (stereo not drawn): the “hERG current change (%, negative = inhibition) at 10uM” value is 12%.
For `CCc1c(C)nc2ncnn2c1Nc1ccc(C#N)c(Cl)c1`, the “hERG current change (%, negative = inhibition) at 10uM” value was -50.6%.
With `Cc1cc(C)cc(NC(=S)NC2CC3CCCC(C2)N3C2CC2)c1` (stereo not drawn) the figure was -67.3%; with `Cc1sc2ncnc(NCC(O)c3ccccc3)c2c1C` (stereo not drawn), 17.7%.
With `Cc1ccccc1C(=O)NC1CC2CCC(C1)N2Cc1ccccc1` (stereo not drawn), the “hERG current change (%, negative = inhibition) at 10uM” value was found to be -25%.
Then `Clc1ccc(OCCCNCc2ccccc2)c(Br)c1.O=C(O)C(=O)O`, with -64.4%; and `COc1cc2c(cc1OC)C(c1ccc(Br)cc1)N(C(=O)c1ccccc1C(=O)O)CC2` (stereo not drawn), with 9.72%.
In the case of `O=C(Nc1ccc2c(c1)OCO2)c1cc(-c2ccccc2Cl)on1`, the “hERG current change (%, negative = inhibition) at 10uM” value is recorded as 15.3%.
Consider `COc1ccc(CNCc2c(O)c(Cl)cc3c(C)c(C)c(=O)oc23)c(OC)c1.Cl`, for which the “hERG current change (%, negative = inhibition) at 10uM” value was -3.6%.
`CCn1c(/C=C/N(C(C)=O)c2ccccc2)[n+](CC)c2ccc(Cl)cc21.[I-]`: the “hERG current change (%, negative = inhibition) at 10uM” value is on record as 2.3%.
`Cc1ccc(N(C)C(=O)C2CCCN2S(=O)(=O)c2ccc3c(c2)n(C)c(=O)c(=O)n3C)cc1` (stereo not drawn): the “hERG current change (%, negative = inhibition) at 10uM” value was -2.28%.
For `CC1(c2nnc(-c3ccc(Cl)cc3)o2)CC(c2cccc(Cl)c2)=NO1` (stereo not drawn), the “hERG current change (%, negative = inhibition) at 10uM” value is reported as 13.7%.
Turning to `COc1cccc(NC(=O)CCc2nnc3ccc(N4CCN(c5cccc(OC)c5)CC4)nn23)c1`, the “hERG current change (%, negative = inhibition) at 10uM” value is given as 13.6%.
As for `CCc1ccc(CN2CCC(n3nccc3NC(=O)c3ccccc3Cl)CC2)cc1`, the “hERG current change (%, negative = inhibition) at 10uM” value was -84.4%.
Regarding `COc1cc(Cn2nnc3ccccc32)cc(Br)c1O`, the “hERG current change (%, negative = inhibition) at 10uM” value is 3%.
Regarding `COc1ccc(NC(=O)c2cccc(OC(F)F)c2)cc1Cl`, the “hERG current change (%, negative = inhibition) at 10uM” value is reported as -22.2%.
Take `Cc1ccc(C)c(NC(=O)COC(=O)CCCN=C2NS(=O)(=O)c3ccccc32)c1`: the “hERG current change (%, negative = inhibition) at 10uM” value was 4.55%.
As for `Cc1cc(C)n2nc(SCC(=O)N/N=C/c3ccccn3)nc2n1`, the “hERG current change (%, negative = inhibition) at 10uM” value was 3.74%.
Consider `O=C(CCc1ccc(S(=O)(=O)NCCc2ccccc2)cc1)N1CCN(Cc2ccc3c(c2)OCO3)CC1`, for which the “hERG current change (%, negative = inhibition) at 10uM” value is listed as -48.5%.
As for `O=C(c1cccs1)N1CCN(c2ccc(Cl)cc2)CC1`, the “hERG current change (%, negative = inhibition) at 10uM” value was -13.4%.
As for `CCN1CCCC1CNC(=O)c1cc2c(C)nc3ccccc3c2o1` (stereo not drawn), the “hERG current change (%, negative = inhibition) at 10uM” value is reported as -12%.
With `N=c1c2c3c(sc2ncn1N)CCCC3` the figure was 2.04%; with `COc1ccc(-c2nc(CNS(=O)(=O)c3ccc(OC)c(OC)c3)cs2)cc1`, -1.76%; with `COc1cc(SC)ccc1C(=O)N1CCN(Cc2ccccc2)CC1`, -62.7%.
`O=C(NC1CCCC1)c1cc(S(=O)(=O)N2CCOCC2)c(Cl)cc1Cl`: the “hERG current change (%, negative = inhibition) at 10uM” value is given as -8.15%.
In the case of `COc1ccc([C@@H](C)NC(=O)c2ccc3oc(C(C)C)nc3c2)cc1`, the “hERG current change (%, negative = inhibition) at 10uM” value is given as 26.1%.
For the compound `Cc1ccc(CNC(=O)c2cccnc2Cl)cc1`, the “hERG current change (%, negative = inhibition) at 10uM” value was 9.97%.
Consider `COc1cc(NC(=O)Cn2cnc(S(=O)(=O)N3CCC(C)CC3)c2)cc(OC)c1OC`, for which the “hERG current change (%, negative = inhibition) at 10uM” value came to 20.6%.
As to `COc1ccc(Nc2nc(NCCN3CCOCC3)nc(Nc3ccc(OC)cc3)n2)cc1`, the “hERG current change (%, negative = inhibition) at 10uM” value is -78.2%.
Turning to `Cc1ccc([N+](=O)[O-])c(OCCCN2CCCCCC2)c1.O=C(O)C(=O)O`, the “hERG current change (%, negative = inhibition) at 10uM” value was -58.6%.
With `CCCOc1ccc(C2=CSC3=NCCN23)cc1Cl`, the “hERG current change (%, negative = inhibition) at 10uM” value is recorded as -67.8%.
